# Screening results as filed in PubChem.
# BAZ2B block – BAZ2B (human) inhibition; Q9UIF8; AlphaScreen BAZ2B-H3K14Ac peptide displacement; Potency, µM (doses to about 114 µM), inactives show at the top dose activity change, negative = inhibition, actives largely listed as inhibitors; 360,000 compounds, 4.4% hits; further: on the % scale 0 is the no-effect control and ±100 the full control effect; nearly all actives have a fitted effect of over 60% in size
#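 AlphaScreen displacement of biotin-H3(5-23)K14Ac peptide (50 nM final) from BAZ2B (50 nM final) in PBS pH 7.4, 0.01% Tween-20; complex preformed 30 min RT, then compounds (top 110 uM) 30 min RT, beads 20 min dark.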
# Sfp inh – Sfp phosphopantetheinyl transferase inhibition. Biochemical Sfp PPTase activity, qHTS. Potency, µM, without a hit: largest response in the series, negative = inhibition, hits mostly inhibitors. 310,000 compounds, 3.5% hits;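 further: the enzyme is Sfp with the accession as filed and its product quenches rhodamine fluorescence; 0% = enzyme reaction without inhibitor and -100% = no enzyme wells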
#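 With Hepes-Na pH 7.6 buffer containing 10 mM MgCl2, Sfp (15 nM) modified BHQ-2-YbbR (12.5 uM) using rhodamine-CoA (5 uM). Two reads 30 minutes apart at 525/598 nm yielded each well's rate.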
# G9a inh – blocks human histone lysine methyltransferase G9a. AID 504332. Q96KQ7. Potency, µM (doses to about 102 µM), inactives show at the highest dose activity, negative = inhibition, usual class: inhibitors. G9a H3K9 monomethylation, AlphaScreen, 2 h. 350,000 compounds, 8.8% hits; further: on the % scale 0 is the no-effect control and ±100 the full control effect; nearly all actives have a fitted effect of over 75% in size
#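 Using a bead-based AlphaScreen, monomethylated H3K9 product from 2 h room-temperature reactions (G9a 20 nM, peptide 500 nM, SAM 20 uM) was detected with 0.5 ug/mL rabbit anti-H3K9me1 antibody.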
# L3MBTL1 inh – blocks human L3MBTL1; Q9Y468; AlphaScreen L3MBTL1–H3K9me1 peptide binding; Potency, µM (highest dose often 57.1 µM), inactives show at the top dose activity, negative = inhibition, most hits filed as inhibitors; 230,000 compounds, 0.66% hits; further: on the % scale 0 is the no-effect control and ±100 the full control effect; nearly all actives have a fitted effect of over 60% in size
# Target sequence (Q9Y468 whole entry, looked up): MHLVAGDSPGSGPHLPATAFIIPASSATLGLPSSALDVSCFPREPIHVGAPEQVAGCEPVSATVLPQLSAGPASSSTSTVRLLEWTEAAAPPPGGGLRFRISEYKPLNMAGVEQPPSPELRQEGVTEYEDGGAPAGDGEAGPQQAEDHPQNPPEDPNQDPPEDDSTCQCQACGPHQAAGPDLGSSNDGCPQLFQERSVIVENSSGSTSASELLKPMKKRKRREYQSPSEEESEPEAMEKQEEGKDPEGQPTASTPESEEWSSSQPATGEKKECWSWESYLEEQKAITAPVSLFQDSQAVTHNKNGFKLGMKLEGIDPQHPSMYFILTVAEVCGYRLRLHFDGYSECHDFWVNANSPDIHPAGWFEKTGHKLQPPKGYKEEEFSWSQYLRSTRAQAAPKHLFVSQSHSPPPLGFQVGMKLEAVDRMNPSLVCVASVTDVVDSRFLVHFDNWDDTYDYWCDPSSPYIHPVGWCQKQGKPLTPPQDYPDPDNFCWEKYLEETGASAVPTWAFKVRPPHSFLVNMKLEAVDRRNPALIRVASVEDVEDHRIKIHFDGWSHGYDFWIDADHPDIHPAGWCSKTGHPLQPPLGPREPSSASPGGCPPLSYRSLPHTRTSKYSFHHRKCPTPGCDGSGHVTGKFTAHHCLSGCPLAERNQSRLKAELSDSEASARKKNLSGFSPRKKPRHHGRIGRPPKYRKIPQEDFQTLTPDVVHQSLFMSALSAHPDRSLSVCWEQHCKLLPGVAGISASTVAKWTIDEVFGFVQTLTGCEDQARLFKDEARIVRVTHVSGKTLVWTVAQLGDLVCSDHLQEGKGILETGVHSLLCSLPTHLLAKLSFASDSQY
#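 L3MBTL1 (50 nM) pre-complexed 30 min with biotinylated H3(1-15)K9me1 peptide (75 nM), then compounds added for 30 min at room temperature; AlphaScreen streptavidin donor/nickel chelate acceptor beads (10 ug/mL final) read after 30 min dark incubation.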
# HP1b chromo inh – HP1-beta chromodomain-methylated histone interaction inhibition; P83916; AlphaScreen HP1-beta / biotin-H3K9me3 peptide binding; Potency, µM (titrated, usually from 114 µM), for inactives: at the highest dose activity change, negative = inhibition, usual class: inhibitors; 390,000 compounds, 0.56% hits; further: nearly all actives have a fitted effect of over 70% in size
#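 HP1-beta protein (50 nM final) preincubated 30 min at room temperature with biotinylated H3(1-18)K9me3 peptide (50 nM) in PBS pH 7.4, 0.01% Tween-20, then compound added for 30 min. AlphaScreen streptavidin donor/nickel chelate acceptor beads (10 ug/mL final), 30 min dark, luminescence read.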
# JMJD2A Tudor inh – inhibitors of human JMJD2A Tudor domain; O75164; AlphaScreen JMJD2A-Tudor / H3K4me3 peptide binding; Potency, µM (doses to about 114 µM), inactives show at the top dose activity change, negative = inhibition, actives largely listed as inhibitors; 390,000 compounds, 4.4% hits; further: on the % scale 0 is the no-effect control and ±100 the full control effect; nearly all actives have a fitted effect of over 50% in size
# Active calls of the source: *; ? = inconclusive; · = not tested or not shown; [ ] = dose if it differs, or a comment. The list is not random: actives were taken first. Their share in the collection is about 12%. The call rests on the fitted dose curve; in most records, active means well fitted curve in the direction sought with a large enough effect; inconclusive means small, poorly fitted or top-dose-only effect, or another doubt; inactive means no such curve, though single readings can be large; an effect the other way counts as inactive or inconclusive. Potency means the concentration at half of the fitted maximal effect.
SMILES,BAZ2B block,Sfp inh,G9a inh,L3MBTL1 inh,HP1b chromo inh,JMJD2A Tudor inh
Nc1nonc1N/N=C/c1c(O)ccc2ccccc12,-28%,-5%,?,-20%,16%,-29%
CN(C)c1ccc(CNC(=O)CCCN2C(=O)CCn3nc(-c4cn(C)c5ccccc45)cc32)cc1,-4%,·,13%[59 µM],·,9%[57 µM],-27%
O=C(/C=C\c1ccccc1)NC1CC(=O)N(c2ccccc2)C1 (configuration not stated),3%,·,8%[59 µM],·,28%,11%
O=[N+]([O-])c1ccc(Nc2ccccc2)c2nonc12,40µM*,-8%,45µM*,·,?,56µM*
CNC(=S)N(CCc1c(C)[nH]c2ccc(F)cc12)Cc1ccco1,?,3%,71µM*,·,-13%,?
CCOC(=O)N1CCC(N2C(=O)c3ccccc3C2Nc2ccc3c(c2)OCCO3)CC1 (configuration not stated),?,22%,50µM*,·,-6%,?
COc1ccc(C(CC(=O)Nc2ccc(OC)c(OC)c2)N2Cc3ccccc3C2=O)cc1 (configuration not stated),79µM*,·,-26%[59 µM],·,12%,-27%
c1ccc(CNCCN2CCNCC2)nc1,16µM*,-4%,4%,?,26%,?
COC(=O)NC(c1ccc2ccccc2c1)C(C(C)=O)C(=O)OC (configuration not stated),·,12%,·,·,·,·
CC(C)(S)[C@@H](N)C(=O)O,45µM*,50µM*,?,3%,-19%,4µM*
COc1ccc(OC)c(NC(=S)N(CCc2c(C)[nH]c3ccc(C)cc23)Cc2cccs2)c1,?,5%,45µM*,-11%,7%,?
CC(C)[C@@H](CC(=O)N[C@@H]1CCNC[C@H]1C(=O)N[C@H](CC(=O)N[C@@H](CCC(=O)O)CC(=O)O)Cc1c[nH]c2ccccc12)NC(=O)C[C@H](Cc1ccccc1)NC(=O)[C@@H]1CCCC[C@H]1N,·,2%,·,·,·,·
O=C(/C(=N/N=C/c1ccc(O)c(O)c1)c1ccccc1)c1ccccc1,40µM*,5%,32µM*,?,?,25µM*
Cc1ccccc1CS(=O)(=O)Cc1ccc(C(=O)NCCc2ccc(Cl)cc2)o1,-1%,·,0%[59 µM],·,25%,-1%
CCCN(Cc1ccc(N(CC)CC)cc1)CC1CC1,?,9%,?,-6%,9%,-29%
COC(=O)[C@@H](NC(=O)O[C@@H]1C(=O)c2cc(OC)ccc2O[C@H]1c1ccc(OC)c(Br)c1)C(C)C,·,1%,·,·,·,·
Cn1c(=O)n(C)c2cc(NC(=O)CCc3ccccc3)c(Br)cc21,50µM*,?,·,-6%,30%,-3%
COc1cc(NC(=S)N2CCCC(CO)C2)c(OC)cc1Cl (configuration not stated),-5%,40µM*,45µM*,1%,4%,-6%
CC(=O)c1cc(NC(=O)c2ccc(C)cc2)c(=O)oc1C,-19%,?,18µM*,·,-23%,20µM*
O=c1cc(O)nc(-c2ccc(Cl)cc2)s1,-36%,18µM*,28µM*,-8%,-12%,-18%
O=C(C1=C(O)C(=O)N(c2ncccn2)C1c1ccc(F)cc1)c1ccco1 (configuration not stated),-15%,-3%,·,4%,18%,?
Cc1cccc(C(=O)NN2S(=O)(=O)c3ccccc3S2(=O)=O)c1,·,50µM*,7.1µM*,·,91%,-2%
Cc1ccc(NC(=O)CC2Nc3cc(C)c(C)cc3NC2=O)c(C)c1 (configuration not stated),-1%,·,-4%[59 µM],·,18%,-14%
CCOc1ccc(-c2c(C)nn3c(C)c(C(=O)NCCc4ccc(C)cc4)cnc23)cc1OCC,-14%,·,7%[59 µM],·,54%,-32%
CC(=O)c1ccc(Nc2cc(C)nc3nc(Cc4ccc(Cl)cc4)nn23)cc1,-7%,·,?,·,15%,-23%
SMILES,BAZ2B block,Sfp inh,G9a inh,L3MBTL1 inh,HP1b chromo inh,JMJD2A Tudor inh
COC(=O)CSCc1nc2ccccc2[nH]c1=O,-20%,-29%,20µM*,4%,21%,-23%
Cc1cccc(NC(=O)c2sc3nc(-c4ccccc4)cn3c2C)n1,1%,?,?,11%,6%,-10%
COc1ccc(C2C(C(C)=O)=C(O)C(=O)N2c2nccs2)c(OC)c1 (configuration not stated),?,10%,40µM*,-10%,46%,-2%
Cc1ccc(C)c(NNC(=O)C(=O)NNc2cc(C)ccc2C)c1,-35%,15%,28µM*,-6%,13%,?
CCN1CCN(c2ccc(S(=O)(=O)N3CCCCC3)cc2NC(=O)c2ccc([N+](=O)[O-])s2)CC1,-7%,·,10µM*,-6%,?,?
COc1ccc(N2CCN(C(=O)CCS(=O)(=O)c3ccc(C)cc3)CC2)cc1,?,4%,50µM*,·,-12%,-28%
CC(=O)[C@H]1[C@H](C#N)CC2C3CC=C4C[C@@H](O)CCC4(C)C3CCC21C (some centres not stated),·,13%,27%[59 µM],·,·,·
Clc1ccc(Cn2c(/C=C/c3ccco3)nc3ccccc32)cc1,56µM*,40µM*,3.2µM*,-22%,?,-26%
CCC(C)c1ccccc1N1CC(C(=O)Nc2ccc(S(=O)(=O)N3CCOCC3)cc2)CC1=O (configuration not stated),11%,·,50µM*,-3%,8%,-20%
COc1cc2c(cc1OC)-c1n[nH]c(=S)n1C(C)(C)C2,-3%,-11%,4µM*,·,41%,40µM*
Cc1ccccc1-c1cc(C(=O)N2CCCC2)c2ccccc2n1,-20%,-5%,40µM*,·,8%,-12%
CCN(c1ccc(C)cc1C)S(=O)(=O)c1nnc(NC(=O)c2ccccc2OC)s1,-1%,·,-30%[59 µM],·,30%,-4%
CC(=O)c1ccc(NC(=O)c2cc3c(=O)oc4ccc(C)cc4c3s2)cc1,1%,·,-6%[59 µM],·,19%,-6%
Cc1cc(C)c(OCCOCCN2CCN(C)CC2)c(Cl)c1,32µM*,-30%,3.5µM*,-5%,?,1.6µM*
CO[C@@H]1[C@@H](OC2OC(C)C(OC3CC(C)(O)C(OC(=O)CC(C)C)C(C)O3)C(N(C)C)C2O)[C@@H](CC=O)C[C@@H](C)C(=O)/C=C\C2O[C@H]2C[C@@H](C)OC(=O)C[C@H]1OC(C)=O (some centres not stated),·,6%,-5%[12.7 µM],·,·,·
COc1ccc(C2C=C(c3ccccc3)Nc3nc(NC(=O)/C=C/c4ccc(F)cc4)nn32)cc1 (configuration not stated),-4%,·,-34%[59 µM],·,46%,-4%
COc1cc(NC(=S)NCCc2ccc(S(N)(=O)=O)cc2)c(OC)cc1Cl,?,16µM*,?,-3%[2.29 µM],14%,-11%
CC1=C(C(=O)N2CCCCC2)C(c2ccc(Cl)cc2)n2c(nc3ccccc32)N1 (configuration not stated),3%,·,4%[59 µM],·,34%,-13%
